# Records with an inconclusive call do not appear. Unmarked numbers belong to inactive results. Active and inactive are the calls of the source. Calls follow the shape of the dose curve; as a rule, active = well fitted activation curve with a large enough effect in the signal ratio in the repeat runs (not every such curve was filed as active); inconclusive = weak or mixed curves, or effect the other way; inactive = no such curve, though single readings can be large or run the other way; the % refers to the signal ratio.
# Target: Peroxisome proliferator-activated receptor gamma (Homo sapiens) (UniProt P37231)
# Experiment: qHTS assay to identify small molecule agonists of the peroxisome proliferator-activated receptor gamma (PPARg) signaling pathway (AID 743094)
# Conditions: HEK293H PPARg-UAS-bla, beta-lactamase FRET ratio, 17 h; series mostly up to 57 µM; activation: at the top concentration
# From the text: U.S. Tox21 Program National Center for Advancing Translational Sciences [NCATS] NIH Chemical Genomics Center [NCGC] U.S. Environmental Protection Agency [EPA] National Institutes of Environmental Health Sciences [NIEHS] National Toxicology Program [NTP] U.S. Food and Drug Administration [FDA] Tox21 Assay Overview: The peroxisome proliferator-activated receptors (PPARs) are lipid-activated transcription factors of the nuclear receptor superfamily with three distinct subtypes namely PPAR alpha, PPAR delta (also called PPAR beta) and PPAR gamma (PPARg). All these subtypes heterodimerize with Retinoid X receptor (RXR) and these heterodimers regulate transcription of various genes. PPAR-gamma receptor (glitazone receptor) is involved in the regulation of glucose and lipid metabolism. To identify the compounds that activate PPAR-gamma signaling, GeneBLAzer PPAR gamma UAS-bla HEK293H cell line (Invitrogen, Carlsbad, CA, USA) containing a beta-lactamase reporter gene under control of the control of an upstream activator sequence (UAS) stably integrated into HEK293H cells was used to screen Tox21 compound library.
# Tox21 Assay Protocol Summary: PPARg-bla cells were dispensed at 3000 cells/6uL/well in 1536-well black wall/clear bottom plates using a Multidrop Combi (Thermo Fisher Scientific, Waltham, MA) dispenser. After the assay plates were incubated at 37C and 5% CO2 for 5 h, 23 nL of compounds dissolved in DMSO, positive controls or DMSO only was transferred to the assay plate by a Pintool station (Kalypsys, San Diego, CA). The assay plates were incubated at 37C for 17 h. After 1 uL of LiveBLAzerTM B/G FRET substrate was added using a Bioraptr Flying Reagent Dispenser (FRD) workstation (Beckman Coulter, Indianapolis, IN, USA), the plates were incubated at room temperature for 1 h, and fluorescence intensity was measured by an Envision plate reader (PerkinElmer, Shelton, CT).
# % is scaled to controls: 0 for no effect and ±100 for the full control effect; potency is read from the fitted curve at half-maximal effect.
# Chain of Peroxisome proliferator-activated receptor gamma (Homo sapiens) (P37231 whole entry, looked up): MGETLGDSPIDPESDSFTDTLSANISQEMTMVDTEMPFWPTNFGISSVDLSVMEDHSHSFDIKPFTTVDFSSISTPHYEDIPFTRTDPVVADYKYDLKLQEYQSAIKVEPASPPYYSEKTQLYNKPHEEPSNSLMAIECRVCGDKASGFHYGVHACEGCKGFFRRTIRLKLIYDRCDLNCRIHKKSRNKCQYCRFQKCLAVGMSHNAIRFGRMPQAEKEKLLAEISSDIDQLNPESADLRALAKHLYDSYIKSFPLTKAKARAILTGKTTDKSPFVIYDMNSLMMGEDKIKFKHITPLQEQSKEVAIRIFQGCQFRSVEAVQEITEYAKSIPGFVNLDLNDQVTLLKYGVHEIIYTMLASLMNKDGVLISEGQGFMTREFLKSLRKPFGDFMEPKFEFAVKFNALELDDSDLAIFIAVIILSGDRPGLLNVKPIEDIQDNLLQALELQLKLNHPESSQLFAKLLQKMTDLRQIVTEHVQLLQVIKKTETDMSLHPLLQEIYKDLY
SMILES,activation,Potency
Cc1ccc(C(C)c2ccc(C)c(C)c2)cc1C,1.95%,–
CCCCOc1cc(C(=O)OCCN(CC)CC)ccc1N,0.315% [at 26.2 µM],–
C=CC(=O)OCCOC(=O)CCC(=O)O,–,54.9 µM (active)
c1ccc(-c2nc[nH]c2-c2ccccc2)cc1,-4.04%,–
CC(=O)Nc1ccc(/C=N/NC(N)=S)cc1,–,inactive
COCCCCCCCCOCCC[Si](C)(O[Si](C)(C)C)O[Si](C)(C)C,-5.6%,–
N#CCCNCCC#N,-7.66% [at 78.9 µM],–
Oc1ccc2c(c1)OCO2,-4.37%,–
C=CCCCCCC,0.204%,–
Cn1c(N)nc2nc[nH]c2c1=O,-5.88%,–
NC(N)=N/N=C/c1c(Cl)cccc1Cl,-0.17%,–
Cc1cc(O)ccc1N,-0.632% [at 78.9 µM],–
N#Cc1c(F)cccc1F,0.0084%,–
ClC(Cl)(Cl)c1ccc(C(Cl)(Cl)Cl)cc1,-2.96%,–
CCCCCC(CO)CCC (stereo not given),0.742%,–
CCOC(=O)CC(=O)c1cc(F)c(Cl)nc1Cl,-4.52% [at 78.9 µM],–
CC[C@H](C)[C@@H](C(=O)O)n1sc2ccccc2c1=O,-1.49%,–
CC(=O)OC/C=C/c1ccccc1,0.789%,–
Cc1ccccc1N=Nc1ccc(N=Nc2c(O)ccc3ccccc23)c(C)c1,-2.49%,–
CCN1CCC[C@H]1CNC(=O)c1c(OC)ccc(Br)c1OC,-0.0248%,–

SMILES,activation,Potency
CN1CCC(=C2c3ccccc3C=Cc3ccccc32)CC1,1.78%,–
CCCCc1cc2ccccc2c(OCCN(C)C)n1,-1.85% [at 26.2 µM],–
Cn1c(=O)c2c(ncn2CC(O)CO)n(C)c1=O (stereo not given),-0.879% [at 26.2 µM],–
Cc1cc(C)c(S(=O)(=O)O)cc1N=Nc1cc(S(=O)(=O)O)c2ccccc2c1O,0.0443%,–
O=C(CC(=O)c1ccccc1)c1ccccc1,-1% [at 78.9 µM],–
CC(C)=CCCC(C)CC=O (stereo not given),2.56%,–
N[C@H]1C(O)O[C@H](CO)[C@H](O)[C@@H]1O (stereo not given in full),0.521%,–
CC(C)(C)c1ccc(S)cc1,-8.39%,–
Nc1ccc(C(=O)Nc2ccccc2N)cc1,–,9.52 µM (active)
CN1CCC[C@@H]1c1cccnc1,0.506%,–
NCCCOCCOCCOCCCN,7.75%,–
C[C@H](CCC(=O)O)[C@H]1CC[C@H]2[C@@H]3[C@H](O)C[C@@H]4C[C@H](O)CC[C@]4(C)[C@H]3CC[C@]12C,-0.0788% [at 26.2 µM],–
O=C(Cl)c1ccc([N+](=O)[O-])cc1,0.923%,–
CCCCCCCC/C=C\CCCCCCCC(N)=O,4.64%,–
OCCC1CCCCN1 (stereo not given),0.497% [at 78.9 µM],–
O=S(=O)(O)c1ccc(O)c2ncccc12,-9.49%,–
Cc1c(Cn2ccnc2)c2ccccc2n1CCC(=O)O,0.587%,–
C1=Cc2ccccc2C1,3.84%,–
CCCOc1ccc2nc(NC(=O)OC)[nH]c2c1,-2.92%,–
CCCCC(CC)(CO)CO,3.61%,–

# — PubChem BioAssay (Tox21)
